PubChem BioAssay
Where “and” joins values, the source holds several entries; their conditions need not be identical. Equal values may be shown once. Calls of active or inactive are those of the source.

How the values were obtained:
[1] = tested on: Plasmodium falciparum Sir2 (PF13_0152, Sir2A); assay: pfSir2 binders on small-molecule microarrays, primary screen, biochemical, small-molecule microarray, 635 nm fluorescence (AID 1098); details: small-molecule microarray binding, fluorescence 635 nm; higher = more signal;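 note: score merges spot fluorescence intensity with its signal-to-noise ratio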
[2] = small-molecule microarray binders of probe aDKK1, primary screen, biochemical, biotinylated probe, 635/667 nm fluorescence (AID 1099); details: higher = more signal;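 note: score merges 667nm spot fluorescence with signal to noise across triplicate slides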
[3] = small-molecule microarray binders of probe aCHRDL2, primary screen, biochemical, biotinylated probe, 635/667 nm fluorescence (AID 1100); details: higher = more signal
[4] = splicing luciferase reporter signal modulators, primary screen, spliceosome inhibition project, cell-based, HEK293, splice +/- reporter (AID 1101); details: luminescence, 24 h, higher = more signal, called active from +8 up or from −8 down;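 note: HEK293 cells carrying a splicing-competent luciferase reporter gene; test concentration not given here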
[5] = target: Fibroblast growth factor 10 (Homo sapiens) (UniProt O15520); assay: FGF10 binders on small-molecule microarrays, primary screen, biochemical, small-molecule microarray, 635 nm fluorescence (AID 1102); details: FGF10 binding, fluorescence 635 nm, higher = more signal
Chain of Fibroblast growth factor 10 (Homo sapiens) (O15520 whole entry, looked up): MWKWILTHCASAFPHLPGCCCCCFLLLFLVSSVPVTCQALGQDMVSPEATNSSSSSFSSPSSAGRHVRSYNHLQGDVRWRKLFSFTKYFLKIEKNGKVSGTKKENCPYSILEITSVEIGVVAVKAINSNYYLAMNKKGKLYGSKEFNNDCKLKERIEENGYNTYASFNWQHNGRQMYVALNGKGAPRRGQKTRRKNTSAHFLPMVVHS

[6] = tested on: glycogen synthase kinase-3 (GSK3A per assay name; protocol says GSK3B); assay: GSK3 binders on small-molecule microarrays, primary screen, biochemical, small-molecule microarray, 635 nm fluorescence, GSK3A (AID 1103); details: small-molecule microarray binding, fluorescence 635 nm; higher = more signal; note: the record names both GSK3A and GSK3B
[7] = target: Epidermal growth factor receptor (Homo sapiens) (UniProt P00533); assay: EGFR binders on small-molecule microarrays, primary screen, biochemical, small-molecule microarray, 635 nm fluorescence (AID 1104); details: EGFR binding, higher = more signal;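 note: score merges 667 nm emission intensity with spot signal to noise over triplicate slides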
Chain of Epidermal growth factor receptor (Homo sapiens) (P00533 whole entry, looked up): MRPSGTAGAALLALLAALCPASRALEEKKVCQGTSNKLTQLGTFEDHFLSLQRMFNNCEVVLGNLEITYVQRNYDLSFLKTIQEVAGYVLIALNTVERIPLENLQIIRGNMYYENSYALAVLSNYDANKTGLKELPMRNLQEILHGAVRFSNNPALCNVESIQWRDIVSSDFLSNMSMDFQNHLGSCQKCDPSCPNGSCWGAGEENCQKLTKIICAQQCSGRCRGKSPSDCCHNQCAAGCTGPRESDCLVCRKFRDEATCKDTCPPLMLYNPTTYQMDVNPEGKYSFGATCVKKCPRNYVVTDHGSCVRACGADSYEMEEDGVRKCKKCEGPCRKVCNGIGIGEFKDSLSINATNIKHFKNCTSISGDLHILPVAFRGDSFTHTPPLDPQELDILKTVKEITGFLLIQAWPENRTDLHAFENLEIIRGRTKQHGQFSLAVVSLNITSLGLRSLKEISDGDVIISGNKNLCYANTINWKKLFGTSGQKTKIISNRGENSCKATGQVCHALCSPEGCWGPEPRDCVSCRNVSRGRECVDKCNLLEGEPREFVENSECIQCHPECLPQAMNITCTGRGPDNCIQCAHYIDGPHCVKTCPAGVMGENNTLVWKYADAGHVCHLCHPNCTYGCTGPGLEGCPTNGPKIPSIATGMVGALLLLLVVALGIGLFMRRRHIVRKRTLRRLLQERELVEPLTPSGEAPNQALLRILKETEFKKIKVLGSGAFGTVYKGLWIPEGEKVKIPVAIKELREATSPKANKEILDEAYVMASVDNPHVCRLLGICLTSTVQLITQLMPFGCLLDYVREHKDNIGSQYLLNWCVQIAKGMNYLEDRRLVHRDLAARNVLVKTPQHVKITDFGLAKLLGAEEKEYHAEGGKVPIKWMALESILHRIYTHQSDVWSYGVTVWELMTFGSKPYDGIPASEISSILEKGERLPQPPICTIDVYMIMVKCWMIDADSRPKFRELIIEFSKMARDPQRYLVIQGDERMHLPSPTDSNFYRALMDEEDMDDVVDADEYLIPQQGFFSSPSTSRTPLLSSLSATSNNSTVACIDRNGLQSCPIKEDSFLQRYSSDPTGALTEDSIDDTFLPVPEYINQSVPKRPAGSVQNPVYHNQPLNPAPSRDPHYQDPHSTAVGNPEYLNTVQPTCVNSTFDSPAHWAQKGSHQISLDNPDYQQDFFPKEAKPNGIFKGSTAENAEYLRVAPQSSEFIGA

[8] = target: Follistatin-related protein 3 (Homo sapiens) (UniProt O95633); assay: FSTL3 binders on small-molecule microarrays, primary screen, biochemical, small-molecule microarray, 635 nm fluorescence (AID 1105); details: FSTL3 binding, higher = more signal;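 note: score merges emission near 667 nm and signal to noise per printed spot across three slides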
Chain of Follistatin-related protein 3 (Homo sapiens) (O95633 whole entry, looked up): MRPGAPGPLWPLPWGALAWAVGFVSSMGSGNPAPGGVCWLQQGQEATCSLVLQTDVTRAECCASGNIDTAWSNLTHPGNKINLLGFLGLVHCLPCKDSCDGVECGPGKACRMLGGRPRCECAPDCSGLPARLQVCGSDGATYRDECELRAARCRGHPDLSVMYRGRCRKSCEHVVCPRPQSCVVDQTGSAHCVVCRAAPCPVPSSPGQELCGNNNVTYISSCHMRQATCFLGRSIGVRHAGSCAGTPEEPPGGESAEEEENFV

[9] = target: Dickkopf-related protein 1 (Homo sapiens) (UniProt O94907); assay: DKK1 binders on small-molecule microarrays, primary screen, biochemical, small-molecule microarray, 635 nm fluorescence scan (AID 1106); details: DKK1 binding, higher = more signal;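 note: score merges emission near 667 nm with signal to noise over three replicate slides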
Chain of Dickkopf-related protein 1 (Homo sapiens) (O94907 whole entry, looked up): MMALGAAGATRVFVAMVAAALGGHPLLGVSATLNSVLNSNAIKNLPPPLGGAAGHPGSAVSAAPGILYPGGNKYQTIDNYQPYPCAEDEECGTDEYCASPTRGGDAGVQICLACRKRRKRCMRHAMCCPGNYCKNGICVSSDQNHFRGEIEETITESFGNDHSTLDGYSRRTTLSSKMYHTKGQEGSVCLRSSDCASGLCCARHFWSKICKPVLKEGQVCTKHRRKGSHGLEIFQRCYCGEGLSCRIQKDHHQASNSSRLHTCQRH

[10] = tested on: Inhibin beta A chain (activin A); assay: INHBA (activin A) binders on microarrays, primary screen, biochemical, small-molecule microarray, 635 nm fluorescence scan (AID 1107); details: small-molecule microarray binding, higher = more signal;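 note: mouse activin A protein probed at 4.33 µg/mL on printed slides; score merges bound-protein fluorescence near 667 nm with spot signal-to-noise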
[11] = tested on: Human papillomavirus type 1a protein E7 (residues 44-93); assay: HPV1a E7 fragment binders on microarrays, primary screen, biochemical, small-molecule microarray, residues 44-93, 635 nm fluorescence (AID 1108); details: small-molecule microarray binding, fluorescence 635 nm; higher = more signal;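 note: E7 fragment applied at 1 µg/mL in TBST for 1 h at 4 C; score combines spot fluorescence with its signal to noise ratio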
[12] = modulators of HCV replicon luciferase signal, primary screen, HCV replication inhibitor project, Huh7 cells, luciferase reporter (AID 1109); details: 48 h, higher = more signal;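 note: huh7 hepatoma cells harbouring a luciferase neomycin HCV replicon reporter; luciferase luminescence as measure of HCV replicon replication; test concentration not given here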
[13] = target: Left-right determination factor 2 (Homo sapiens) (UniProt O00292); assay: LEFTY2 binders on small-molecule microarrays, primary screen, biochemical, small-molecule microarray, 635 nm fluorescence scan (AID 1110); details: LEFTY2 binding, higher = more signal
Chain of Left-right determination factor 2 (Homo sapiens) (O00292 whole entry, looked up): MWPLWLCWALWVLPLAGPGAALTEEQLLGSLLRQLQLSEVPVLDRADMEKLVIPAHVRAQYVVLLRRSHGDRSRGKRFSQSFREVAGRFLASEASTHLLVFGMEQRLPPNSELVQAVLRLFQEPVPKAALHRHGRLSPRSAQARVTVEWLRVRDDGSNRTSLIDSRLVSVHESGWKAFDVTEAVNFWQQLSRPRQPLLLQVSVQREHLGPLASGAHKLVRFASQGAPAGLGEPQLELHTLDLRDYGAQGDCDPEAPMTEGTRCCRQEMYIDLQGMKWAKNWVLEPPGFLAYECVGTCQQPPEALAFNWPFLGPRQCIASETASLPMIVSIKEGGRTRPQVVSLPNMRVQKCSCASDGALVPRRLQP

[14] = target: Calmodulin-1 (Homo sapiens) (UniProt P0DP23); assay: CALM1 binders on microarrays, EGTA buffer, profiling panel, biochemical, small-molecule microarray, Cy5-labelled CALM1 (AID 1111); details: Cy5-CALM1 binding fluorescence, higher = more signal;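 note: labelled calmodulin applied in Tris saline Tween buffer holding calcium plus EGTA and DTT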
[15] = target: Calmodulin-1 (Homo sapiens) (UniProt P0DP23); assay: calcium-bound CALM1 binders on microarrays, profiling panel, artefact control for SMM control-protein annotation, biochemical, small-molecule microarray, Cy5-labelled CALM1, plus calcium (AID 1112); details: Cy5-CALM1 binding fluorescence, higher = more signal;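 note: score merges spot fluorescence with signal to noise from triplicate slides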
[16] = small-molecule microarray binders of probe aWnt5a, primary screen, biochemical, biotinylated probe, 635/667 nm fluorescence (AID 1113); details: higher = more signal;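 note: score merges 667 nm fluorescence intensity with signal-to-noise per printed feature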
[17] = small-molecule microarray binders of probe aShh, primary screen, biochemical, biotinylated probe, 635/667 nm fluorescence (AID 1114); details: higher = more signal;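 note: probe is biotin-labelled aShh protein from a stem cell growth factor screen; measures binding of labelled protein to compounds printed on the slide; score merges feature fluorescence at 667 nm with signal-to-noise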
[18] = small-molecule microarray binders of probe aNog, primary screen, biochemical, biotinylated probe, 635/667 nm fluorescence (AID 1115); details: higher = more signal;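 note: probe is biotinylated aNog protein used at 0.15 µg/mL for 1 h at 4 C; z-score combines 667 nm fluorescence of each spot with its signal to noise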
[19] = target: Torsin-1A-interacting protein 1 (Homo sapiens) (UniProt Q5JTV8); assay: LAP1 binders from COS7 cell lysate, primary screen, small-molecule microarray, 635/667 nm fluorescence (AID 1116); details: COS7-hLAP1 lysate binding, 635 nm fluorescence, higher = more signal
Chain of Torsin-1A-interacting protein 1 (Homo sapiens) (Q5JTV8 whole entry, looked up): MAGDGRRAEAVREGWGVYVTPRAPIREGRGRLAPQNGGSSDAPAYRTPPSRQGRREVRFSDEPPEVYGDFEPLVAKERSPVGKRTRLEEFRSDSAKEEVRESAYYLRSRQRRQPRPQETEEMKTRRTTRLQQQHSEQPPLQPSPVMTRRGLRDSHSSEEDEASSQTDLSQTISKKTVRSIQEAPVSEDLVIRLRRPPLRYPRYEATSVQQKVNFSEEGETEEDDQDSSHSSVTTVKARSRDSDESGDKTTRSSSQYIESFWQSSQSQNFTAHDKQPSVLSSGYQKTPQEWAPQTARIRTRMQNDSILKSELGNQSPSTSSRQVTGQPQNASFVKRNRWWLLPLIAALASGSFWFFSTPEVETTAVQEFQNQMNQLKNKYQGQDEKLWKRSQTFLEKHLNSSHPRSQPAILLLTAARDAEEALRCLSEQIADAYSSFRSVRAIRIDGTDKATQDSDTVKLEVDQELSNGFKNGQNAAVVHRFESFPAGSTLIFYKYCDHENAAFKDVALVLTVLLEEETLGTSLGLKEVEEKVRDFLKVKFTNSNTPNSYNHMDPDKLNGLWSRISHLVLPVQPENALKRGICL

[20] = target: Alpha-bungarotoxin (Bungarus multicinctus) (UniProt P60615); assay: alpha-bungarotoxin binders on microarray, profiling panel, artefact control for SMM control protein annotation, biochemical, small-molecule microarray, Alexa647 label, 635/667 nm fluorescence (AID 1117); details: alpha-BTX-A647 binding fluorescence, higher = more signal
Chain of Alpha-bungarotoxin (Bungarus multicinctus) (P60615 whole entry, looked up): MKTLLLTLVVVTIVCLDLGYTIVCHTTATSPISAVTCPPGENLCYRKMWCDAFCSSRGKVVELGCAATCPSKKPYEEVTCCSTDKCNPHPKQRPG

| SMILES | composite z-score [1] | composite z-score [2] | composite z-score [3] | z-score [4] | composite z-score [5] | composite z-score [6] | composite z-score [7] | composite z-score [8] | composite z-score [9] | composite z-score [10] | composite z-score [11] | z-score [12] | composite z-score [13] | composite z-score [14] | composite z-score [15] | composite z-score [16] | composite z-score [17] | composite z-score [18] | composite z-score [19] | composite z-score [20] |
| --- | --- | --- | --- | --- | --- | --- | --- | --- | --- | --- | --- | --- | --- | --- | --- | --- | --- | --- | --- | --- |
| C=CCN(CCCC)C(=O)C(c1cccs1)N(C(=O)/C=C\C(=O)O)c1c(Cl)cccc1CO (stereo not given) | 0.129 and 1.61 | -0.0631 and -0.131 | 1.25 and 0.906 | 0.173 (inactive) and 0.771 (inactive) | -2.81 and -1.97 | -0.944 and -0.892 | -2.16 and -2.02 | -1.44 and -2.65 | -3.42 and -2.44 | -3.52 and -2.04 | -1.23 and -1.01 | -0.765 and -0.992 | -3.75 and -3.83 | -0.731 and -0.883 | 0.215 and 0.584 | -0.328 and -0.303 | -0.0769 and -0.221 | -0.0173 and -0.0409 | -1.53 and -1.41 | -1.09 and -1.15 |
| C=CCN(CCCCC)C(=O)C1N(c2ccc(CCO)cc2)C(=O)C2C(C(=O)O)C3C=CC21O3 (stereo not given) | 0.122 and -0.0398 | -0.244 and -0.184 | 0.976 and 0.99 | -0.296 (inactive) and 0.494 (inactive) | -1.01 and -1.64 | -1.29 and -1.34 | -1.23 and -1.1 | -0.937 and -1.43 | -1.6 and -1.19 | -1.49 and -1.34 | -0.351 and -0.928 | 0.471 and -0.235 | -2.25 and -3.05 | -1.51 and -0.989 | -0.455 and -0.143 | -0.23 and -0.316 | -0.0769 and -0.0866 | -0.387 and -0.332 | 0.143 and 0.422 | -2.97 and -1.37 |
| COCn1c2ccccc2c2nnc(C(C)=O)nc21 | -0.137 and 0.312 | -0.228 and -0.221 | -0.42 and -0.408 | -0.592 (inactive) and -0.85 (inactive) | 0.529 and 0.182 | -0.0671 and 0.0307 | 0.574 and 0.979 | 0.383 and 0.277 | 0.808 and 0.152 | 0.12 and 0.483 | -0.421 and 0.238 | -0.366 and 0.141 | 0.486 and 0.305 | -0.338 and -0.015 | -0.462 and -0.409 | -0.182 and -0.124 | -0.282 and -0.0769 | -0.294 and -0.158 | 0.184 and 0.0111 | 0.0727 and 0.378 |
| C=CCN(C(=O)C1N(c2c(Cl)cccc2CO)C(=O)C2C(C(=O)O)C3C=CC21O3)C(C)(C)C (stereo not given) | 0.769 and -1.57 | -0.525 and -0.241 | -0.269 and 0.798 | -0.859 (inactive) and -1.07 (inactive) | -0.788 and -1.43 | -1.39 and -0.911 | -1.85 and -0.913 | -0.332 and 0.322 | -2.02 and -2.22 | -0.918 and -0.985 | -0.375 and -1.73 | -0.892 and -0.519 | -2.64 and -2.81 | -0.68 and -0.347 | -0.0519 and 0.673 | -0.334 and -0.28 | -0.544 and -0.123 | 0.793 and -0.124 | -0.879 and -1.71 | -1.09 and -1.44 |
| C=CCN(CCCCC)C(=O)C(c1cccs1)N(C(=O)/C=C\C(=O)O)c1c(Cl)cccc1CO (stereo not given) | 1.04 and 0.231 | -0.0127 and -0.47 | 1.15 and 0.975 | 0.105 (inactive) and 1.15 (inactive) | -0.85 and -2.15 | -0.612 and -1.36 | -2.28 and -1.78 | -2.13 and -1.29 | -3.02 and -1.77 | -2.25 and -3.37 | -0.961 and -1.88 | -0.651 and -0.698 | -3.1 and -0.775 | -0.332 and -1.06 | 0.782 and -0.54 | -0.228 and -0.348 | -0.138 and -0.291 | 0.509 and -0.369 | 2.83 and -1.08 | -2.56 and -0.725 |
